# Reference: PMC12136788
# Numbering of substitutions follows the chain as printed. Over roughly 24,000 sequences, “enrichment r” has its median near 0.99; the highest 2% begin near 3.7. For the sample, the highest values were picked, then their nearest neighbours and some sequences at random.
# T1: UNK ZnF1-3 (human, UniProt Q9C0B0 31-174)
# T1 sequence: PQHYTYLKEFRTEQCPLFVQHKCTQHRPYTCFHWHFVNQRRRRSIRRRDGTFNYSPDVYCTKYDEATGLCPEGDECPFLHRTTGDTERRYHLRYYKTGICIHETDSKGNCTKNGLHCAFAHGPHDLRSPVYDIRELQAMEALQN
# B1: chr1:89346535:89346536:+_ENSMUSG00000048000_ENSMUST00000174671|mus_hu|FALSE|FALSE (ssRNA)
# RNA: GGGAGUUCUACAGUCCGACGAUCAGCUGCCUCUUAAACGAGACAAAUUUUCAGCAGAAGGGCCCAAAACAAAAUGGUCCUAGUCCUCUGAAGUAAAAAUAUUUAUGGGAAAAAUCAGUUUUUGUAAGAAAGAAAAAUUAAGAACAACAGAGGAUUGAGCAUCA
# B2: chr1:89346535:89346536:+_ENSMUSG00000048000_ENSMUST00000174671|mus_mus|motif|central (ssRNA)
# RNA: GGGAGUUCUACAGUCCGACGAUCAAGAUGCCUCUUAAACGAGACAAAUUUUCACAUAAGGGCCCAAAACAAACUGGUCCGGGUCCUUGAAGUAAAAAUAUUUAUGGGAGGAGGGGAGAUCAGUUUUUAUAUGAAAGGAAAAUUCAACAGAGGAUUGAGCAUCA
# B3: chr1:89346535:89346536:+_ENSMUSG00000048000_ENSMUST00000174671|mus_hu|motif|central (ssRNA)
# RNA: B1 RNA with U80G, A81G
# B4: chr2:42509997:42509998:+_ENSG00000143924_ENST00000318522|hu_mus|hu_hu_hu_mus_True|78_78 (ssRNA)
# RNA: GGGAGUUCUACAGUCCGACGAUCUCGCUGAGUCCUCUCCUCAUAAUUAAACAGGACUACUACUGAUGCGAUAAAAUAAACUAUCUCCCCUGUGGGAAGCAGGUAUACAUUCGCUCUACAGUCCUUUCCUCGAUAACCGUAUACCAACAGAGGAUUGAGCAUCA
# B5: chr10:13251168:13251169:-_ENSMUSG00000019809_ENSMUST00000019945|mus_hu|FALSE|FALSE (ssRNA)
# RNA: GGGAGUUCUACAGUCCGACGAUCAGCCAUAUUGUCUAGAAGUCUACUAAAACCUCGGUUUAAACAGGUAUUCAAAACUGUACUAAAAUCUGGGCUUUCCAACAUGUCUCUAGUUUCAUUGAGAAGUUUAAUAGUGGUAAUGUCCAACAGAGGAUUGAGCAUCA
# B6: chr16:732453:732454:+_ENSG00000103266_ENST00000219548|hu_mus|FALSE|FALSE (ssRNA)
# RNA: GGGAGUUCUACAGUCCGACGAUCUGCCAGGCAGGACAUGGGGCCUCAAUAGUCCUCUACCCAGCCGUUCUCAGAGAUGAAAGCGUCAAUGACUUCCUUCAUGGCCAAGUUGGGGAUGAGCUGUUCCUGGGUCAGAGGGCUCCGCAACAGAGGAUUGAGCAUCA
# B7: chr9:95013113:95013114:-_ENSG00000196305_ENST00000443024|hu_hu|hu_hu_hu_mus_False|1_88 (ssRNA)
# RNA: GGGAGUUCUACAGUCCGACGAUCCUCAGUCAGAAAGGGCGUGUAAGGAGCCAUAAGUCUGCACAGAGAAAGCAGGACACUGAACAGUGUCUCCAGAGCCAUGACACAGUCUUCCACCCCACUCUCACCCUUUAACCUUCUGCGCAACAGAGGAUUGAGCAUCA
# B8: chr7:135612270:135612271:-_ENSG00000105887_ENST00000393085|hu_mus|hu_hu_hu_mus_False|1_58 (ssRNA)
# RNA: GGGAGUUCUACAGUCCGACGAUCGUUUUUUUCUGAGAUGUUAAAUAGUACUUCAGUGGAAAACAAAACUUAACCUUUCGCUAAUGCGUGUUGUACCAAAAGCAGACAUUUUAGCUUCAUUUAUUCAAAAAUAUUAAGAACAUUCAACAGAGGAUUGAGCAUCA
# B9: chr7:135612270:135612271:-_ENSG00000105887_ENST00000393085|hu_mus|hu_hu_hu_mus_False|28_38 (ssRNA)
# RNA: GGGAGUUCUACAGUCCGACGAUCGUUUUUUUCUGAGAUGUUAAAUAGUACUUCAGUGGAAAACAAAACUUAACCUUUUAUUAAUGCGUGUUGUACCAGAAAGCAAACAUGGUUUUACAUUUAUUCAAAAAUAUUAACAUUAAGCAACAGAGGAUUGAGCAUCA
# B10: chr7:135612270:135612271:-_ENSG00000105887_ENST00000393085|hu_mus|hu_hu_hu_mus_False|38_88 (ssRNA)
# RNA: GGGAGUUCUACAGUCCGACGAUCGUUUUUUUCUGAGAUGUUAAAUAUUCAGUGGAGGGAAAACAAAACUUAACCUUUUAUUAAUGCGUGUUGUACCAGAAAGCAAAAUUUUAGCUUCAUUUAUUCAAAAAUAUUAACAUUAAGCAACAGAGGAUUGAGCAUCA
# B11: chr1:58468927:58468928:-_ENSMUSG00000026034_ENSMUST00000148330|mus_mus|mus_mus_mus_hu_False|28_48 (ssRNA)
# RNA: GGGAGUUCUACAGUCCGACGAUCAAUUACUGAAAAAGAUGUUCAUUACCUUAGCUAUGUACUUAAUGAACCAAAUUACCCAAACAACAUAAAAUGUGCAAUAUAAAAAGCUAUACAAUUUACAAAGCUGUACAAAAUAACUUACAACAGAGGAUUGAGCAUCA
# B12: chr11:94154035:94154036:-_ENSMUSG00000020863_ENSMUST00000107820|mus_mus|FALSE|FALSE (ssRNA)
# RNA: GGGAGUUCUACAGUCCGACGAUCAAUAGUUAAGUUUUAAAGCAUAUGUUUCUGCCAAUGUACCAACACAAGAUGGACUUAAUACCAAAAAGAAAAAAAAAACAGUUCAACCUUUUUAUUAAAAAAAAAAAGAAAAAGAAAAAGCAACAGAGGAUUGAGCAUCA
# B13: chr9:56975896:56975897:+_ENSMUSG00000042557_ENSMUST00000167715|mus_hu|FALSE|FALSE (ssRNA)
# RNA: GGGAGUUCUACAGUCCGACGAUCACAUCAAAGCAUAUUUCUUUUAAUAAAAAAUUGACAGUAUGUACAUUAUGUACAAAAAAACAAGUUAAAAUUGUGUGUGUGUGUGCGUGUGUGUGUCAGAGAGUAAAGCUGGUGGAUGGCCAACAGAGGAUUGAGCAUCA
# B14: chr7:135612270:135612271:-_ENSG00000105887_ENST00000393085|hu_mus|hu_hu_hu_mus_False|28_108 (ssRNA)
# RNA: GGGAGUUCUACAGUCCGACGAUCGUUUCUGAGAUGUAUGUUAAAUAGUACUUCAGUGGAAAACAAAACUUAACCUUUUAUUAAUGCGUGUUGUACCAAAAGCAGACCAUGGUUUUACAUUUAUUCAAAAAUAUUAACAUUAAGCAACAGAGGAUUGAGCAUCA
# B15: chr7:135612270:135612271:-_ENSG00000105887_ENST00000393085|hu_mus|hu_hu_hu_mus_False|28_58 (ssRNA)
# RNA: B9 RNA with U78C, A79G, U80C, G98A, A101G, G102C, C103A, A104G, A106C
# B16: chr16:30313237:30313238:-_ENSMUSG00000022533_ENSMUST00000100013|mus_mus|FALSE|FALSE (ssRNA)
# RNA: GGGAGUUCUACAGUCCGACGAUCAACAACCCUGAGGGAGACCCACAUUAAAAAAUCUUAUUUAUUUAAAAAGUUAAAAAGCUACAUAUCAUUAUUUAACAAUUACUUUACCAGACAUUUCUGUCCUUUAAGUAUGUGCAUAAACAACAGAGGAUUGAGCAUCA
# B17: chr7:135612270:135612271:-_ENSG00000105887_ENST00000393085|hu_mus|hu_hu_hu_mus_False|38_48 (ssRNA)
# RNA: B9 RNA with G87A, U91A, C107A, A108U, G110U, G111U, U112A, U113G, U114C, A116U
# B18: chr16:30313237:30313238:-_ENSMUSG00000022533_ENSMUST00000100013|mus_hu|FALSE|FALSE (ssRNA)
# RNA: GGGAGUUCUACAGUCCGACGAUCCAACCCUGAGGGAGACACACAUUAAAAAUCUUGUUAUUUAUUUAAAAAGUUAAAAAGUUACAUAUCAUUAUUUAACAAUUACUUUCCCAGACAUUUCUGUCCUUUAAGUAUGUGCAUAAACAACAGAGGAUUGAGCAUCA
# Biological target: T1, UNK ZnF1-3
# Assay: nsRBNS (natural sequence RNA bind-n-seq); RBNS binding buffer (assumed for nsRBNS): 25 mM Tris pH 7.5, 150 mM KCl, 3 mM MgCl2, 0.01% Triton X-100, 500 ug/ml BSA, 20 U/ml SUPERase-In, 4 C; UNK is unkempt and MSI1 is Musashi-1; names of the RNAs are library labels; protein concentration not given here; high values mean tight binding
row,Binder,binding signal [enrichment R]
1,B1,14.4
2,B2,0.843
3,B3,10.8
4,B4,0.957
5,B5,1.27
6,B6,1.44
7,B7,1.12
8,B8,0.611
9,B9,0.956
10,B10,4.08
11,B11,0.529
12,B12,6.23
13,B13,5.76
14,B14,0.924
15,B15,1.03
16,B16,4.91
17,B17,1.66
18,B18,3.61
